Nrf2 activator = Nrf2 pathway activation; AID 624171; Potency, µM (top dose mostly 46.1 µM), for inactives: at the highest dose activation, hits mostly activators; AREc32 ARE-luciferase reporter (MCF7-derived line), luminescence, 24 h; 410,000 compounds, 0.31% hits; further: % of control where 0% means no effect; nearly all actives have a fitted effect of over 65% in size
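AREc32 cells carrying an ARE-driven firefly luciferase reporter were seeded at 1000 cells/well in OPTI-MEM with 5% FBS, then exposed to compound for 24 hr at 37 deg C. Luminescence was read with Steady-Glo after 30 min at RT.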
A549 tox-1 = kills or reduces viability of A549 cells in Nrf2 counter-screen. A549 ARE-Fluc cells, CellTiter-Fluor viability, 18-24 h. Potency, µM (top dose mostly 46 µM), inactives show at the highest dose activity change, negative = cytotoxicity, usual class: inhibitors. 390,000 compounds, 0.16% hits; further: on the % scale 0 is the no-effect control and ±100 the full control effect
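A549 ARE-Fluc cells in 5% FBS OPTI-MEM, 5000 cells/well, rested 2 h then exposed to compounds in concentration-response for 18-24 h at 37 °C. Viability by CellTiter-Fluor fluorescence (Ex 405/Em 525) after 30 min; luciferase luminescence (BugLite, 15 min, RT) read afterwards.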
Nrf2 inh = blocks Nrf2 signaling; A549 ARE-Fluc reporter, luciferase luminescence, 18-24 h; Potency, µM (doses to about 46 µM), for inactives: top-dose activity change, negative = inhibition, most hits filed as inhibitors; 360,000 compounds, 2.1% hits; AID 504444; further: on the % scale 0 is the no-effect control and ±100 the full control effect; nearly all actives have a fitted effect of over 60% in size
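Cells were seeded and rested 2 h, then exposed to compounds for 18-24 h. CellTiter-Fluor was read first as a viability measure. BugLite was added 15 min before the final luminescent read of ARE-luciferase activity in A549 cells.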
ELG1 repair inh = ELG1-dependent DNA repair inhibition | HEK293T ELG1-luciferase reporter, luminescence, 16 h; DNA damage induced by 5-fluorouridine | Potency, µM (doses to about 46.1 µM), inactives show at the highest dose activity change, negative = inhibition, most hits filed as inhibitors | 330,000 compounds, 2.3% hits | AID 504467; further: on the % scale 0 is the no-effect control and ±100 the full control effect; nearly all actives have a fitted effect of over 55% in size
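Overnight (16 hr) co-exposure of 2,000 cells/well to 5-fluorouridine and compound at 37 °C preceded detection. Luciferase was quantified via ONE-Glo luminescence; loss of signal denotes inhibition.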
FLuc enzyme inh = firefly luciferase inhibition, Nrf2 hit validation | shares compounds with Nrf2 inh | purified firefly luciferase, luminescence inhibition | Potency, µM (highest dose often 57.5 µM), inactives show at the top dose activity change, negative = inhibition, most hits filed as inhibitors | 1,400 compounds, 4% hits; further: on the % scale 0 is the no-effect control and ±100 the full control effect; nearly all actives have a fitted effect of over 65% in size
Target sequence (P08659 whole entry, looked up): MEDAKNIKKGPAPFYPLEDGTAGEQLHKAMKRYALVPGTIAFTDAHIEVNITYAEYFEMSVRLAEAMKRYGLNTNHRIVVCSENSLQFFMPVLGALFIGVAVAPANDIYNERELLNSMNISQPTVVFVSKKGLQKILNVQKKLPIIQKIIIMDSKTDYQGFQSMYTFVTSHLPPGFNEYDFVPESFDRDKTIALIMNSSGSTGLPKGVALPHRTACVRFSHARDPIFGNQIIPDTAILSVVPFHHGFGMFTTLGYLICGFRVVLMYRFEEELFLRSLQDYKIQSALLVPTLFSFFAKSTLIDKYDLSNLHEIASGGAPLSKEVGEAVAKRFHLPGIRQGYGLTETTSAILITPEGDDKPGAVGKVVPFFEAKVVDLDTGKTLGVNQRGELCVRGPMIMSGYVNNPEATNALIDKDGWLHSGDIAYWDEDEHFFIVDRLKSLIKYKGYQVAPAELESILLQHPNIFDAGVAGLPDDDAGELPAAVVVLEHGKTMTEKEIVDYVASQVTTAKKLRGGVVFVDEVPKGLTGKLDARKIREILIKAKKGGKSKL
A549 tox-2 = toxic to A549 ARE-Fluc cells in Nrf2 counterscreen; shares compounds with Nrf2 inh; A549 ARE-Fluc cells, cytotoxicity counterscreen; Potency, µM (top dose mostly 46.1 µM), for inactives: at the highest dose activity change, negative = cytotoxicity, actives largely listed as inhibitors; 1,400 compounds, 2% hits; AID 720523;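 further: cells exposed to compounds for 18 to 24 hours; on the % scale 0 is the no-effect control and ±100 the full control effect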
Nrf2 ARE inh = confirmation of Nrf2 inhibitors in A549 ARE reporter cells | shares compounds with Nrf2 inh | A549 ARE-firefly luciferase reporter, luminescence | Potency, µM (titrated, usually from 46.1 µM), for the others: at the top dose activity change, negative = inhibition, usual class: inhibitors | 1,400 compounds, 74% hits; further: on the % scale 0 is the no-effect control and ±100 the full control effect; nearly all actives have a fitted effect of over 65% in size
The depositor's hits bear a star. The list is not random: actives were taken first. Their share in the collection is about 3.7%. The call rests on the fitted dose curve; in most records, active means well fitted curve in the direction sought with a large enough effect; inconclusive means small, poorly fitted or top-dose-only effect, or another doubt; inactive means no such curve, though single readings can be large; an effect the other way counts as inactive or inconclusive. Potency means the concentration at half of the fitted maximal effect.

For CCCCCCCCOC(=O)C1=C(C)Nc2nnnn2C1c1cccs1 (configuration not stated) the results were Nrf2 activator -1.9%, A549 tox-1 -11.8%, Nrf2 inh inconclusive and ELG1 repair inh inconclusive.
`COc1ccc([C@@H]2C[C@H]3[C@@H](CN2S(=O)(=O)c2ccccc2)C(=O)C[C@@H](c2cccc(Cl)c2)N3S(=O)(=O)c2ccc(C)cc2)cc1` gave Nrf2 activator 0.3%.
CC1Cc2cc(S(=O)(=O)NCc3ccccc3)ccc2N1C(=O)C1CCC1 (configuration not stated) was read as Nrf2 activator 0.4%, A549 tox-1 -3.2%, Nrf2 inh 1.64µM*, ELG1 repair inh -17.5%, FLuc enzyme inh 2.0%, A549 tox-2 0.2% and Nrf2 ARE inh inconclusive.
For COc1ccc(CCC2(C)NC(=O)N(C(C)C(=O)Nc3ccccc3F)C2=O)cc1 (configuration not stated) the results were Nrf2 activator -1.0%, A549 tox-1 -0.6%, Nrf2 inh -10.2% and ELG1 repair inh -9.3%.
Screening COc1ccc(C(=O)C/C(=C\C(=O)c2ccc(C)cc2)c2ccccc2)cc1 returned Nrf2 activator 0.0%, A549 tox-1 inconclusive, Nrf2 inh 2.59µM*, ELG1 repair inh -14.3%, FLuc enzyme inh 0.3%, A549 tox-2 -27.3% and Nrf2 ARE inh 11.6µM*.
CSc1ccc(CCNc2ncnc3onc(-c4ccc(Cl)cc4)c23)cc1 was read as Nrf2 activator 0.3%, A549 tox-1 2.6%, Nrf2 inh 9.2µM*, FLuc enzyme inh 1.9%, A549 tox-2 -3.1% and Nrf2 ARE inh inconclusive.
Screening CC(=O)c1sc(NC(=O)C2(F)C(F)(F)C(F)(F)C(F)(F)C(F)(F)C2(F)F)nc1C returned Nrf2 activator 7.2%, A549 tox-1 inconclusive, Nrf2 inh 5.8µM*, ELG1 repair inh inconclusive, FLuc enzyme inh inconclusive, A549 tox-2 inconclusive and Nrf2 ARE inh 6.51µM*.
For COc1ccc(C2C3=C(CC(C)(C)CC3=O)Oc3ncn(Cc4ccco4)c(=N)c32)cc1 (configuration not stated) the results were Nrf2 activator 9.0%, A549 tox-1 inconclusive, Nrf2 inh 9.2µM*, ELG1 repair inh -18.0%, FLuc enzyme inh 2.5%, A549 tox-2 -9.3% and Nrf2 ARE inh 8.8%.
`CC(C)OC(=O)/C(=C\c1ccc2c(c1)c1ccccc1n2C)NC(=O)c1ccccc1` gave Nrf2 activator 3.5%, A549 tox-1 -6.5%, Nrf2 inh -11.4% and ELG1 repair inh inconclusive.
Screening COc1ccc(Cl)cc1Nc1nc(-c2sc(NC(=O)C(C)(C)C)nc2C)cs1 returned Nrf2 activator 0.0%, A549 tox-1 -2.4%, Nrf2 inh 4.11µM*, ELG1 repair inh inconclusive, FLuc enzyme inh -20.2%, A549 tox-2 -9.0% and Nrf2 ARE inh 1.84µM*.
Screening O=C(N1CCN(c2ccccc2)CC1)C12CC3CC(CC(C3)C1)C2 returned Nrf2 activator -0.4%, A549 tox-1 11.9%, Nrf2 inh -2.3% and ELG1 repair inh 0.0%.
O=C(OCC#CCSc1nnc(-c2cccc3ccccc23)o1)c1cc(F)c(F)c(F)c1 was read as A549 tox-1 -3.2% and Nrf2 inh 3.3%.
For CNc1c(Br)cc(C(O)C2=CCc3ccccc32)cc1Br (configuration not stated) the results were FLuc enzyme inh 0.6%, A549 tox-2 -16.0% and Nrf2 ARE inh 4.61µM*.
Screening CC1CCCN(CC(=O)Nc2cc(S(=O)(=O)N3CCOCC3)ccc2N2CCCC2)C1 (configuration not stated) returned Nrf2 activator -1.6%, A549 tox-1 -17.7%, Nrf2 inh -17.9% and ELG1 repair inh 10.1%.
COc1cc(OC)c(OC)cc1C=Cc1ccc2ccccc2n1 was read as Nrf2 activator 31.3%.

Source: PubChem (National Center for Advancing Translational Sciences (NCATS))
